PubChem BioAssay (NCATS)
Results filed as inconclusive are left out. The source made the active and inactive calls. Calls follow the shape of the dose curve; as a rule, active = well fitted curve in either direction with a large enough effect (not every such curve was filed as active); inconclusive = small, poorly fitted or top-dose-only effect, or another doubt; inactive = flat fitted curve, though single readings scatter.

Assay: NFAT Signaling Pathway (AID 444)
Conditions: Jurkat NFAT-bla M1, carbachol, beta-lactamase ratio, 5 h; at 7.69 µM (top of the series) unless noted
Text: NCGC Assay Overview: The nuclear factor of activated T cells (NFAT) family of transcription factors has been found primarily in most immune system cells and some other non-immune cells. NFAT plays the immunomodulatory role, primarily in T-cell activation and differentiation. NFAT target genes are also involved in the regulation of apoptosis and differentiation in non-immune cell types. The NFAT sequence was engineered to the upstream of the ?-lactamase reporter gene and transfected into Jurkat cells with co-transfection of muscarinic receptor1 [provided by Invitrogen Corp]. When an extracellular stimulus, such as carbachol, binds to the GPCR M1 receptor, it stimulates a signaling cascade that activates NFAT response element and ?-lactamase expression by phosphorylating the NFAT binding protein. This cell based ?-lactamase reporter gene assay can accurately monitor any changes occurring along the NFAT pathway, and can be used for screening small molecule inhibitor or activator upon activation by carbachol EC50 concentration. A small molecular library were screened in a titration series resulting in AC50s (can be either IC50s or EC50s).
NCGC Assay Protocol Summary: The cells were prepared in RPMI 1640 medium containing 0.1% dialyzed FBS and 25 mM HEPES at 1.6 x 10^6cell/ml. The assay was performed in 1536-well plate format as follows: 5 ul of cell preparation 23 nl of compounds 1ul of carbachol (final concentration 1 uM) Briefly centrifuge the plates and incubate at 37 °C for 5 hours 1 ul of CCF4 dye mixture Incubate the plates at RT for 1 hour Read the plate in EnVision plate reader (Ex= 405nm, and Em1=460nm and Em2=530nm). The %Activity was determined from the ratio of 460nm/530nm. Data normalization and AC50 calculations were accomplished using GeneData software.
% is scaled to controls: 0 for no effect and ±100 for the full control effect.

Compound	activity change, negative = inhibition
O=C1C2[C@@H](c3ccccc3)N[C@@H](c3ccccc3)C1[C@H](c1ccccc1)N[C@H]2c1ccccc1	3.11% (inactive)
CC1=N[C@@](C)(COC(=O)[C@]2(C)N[C@](C)(CO)CO2)COC1=O	9.08% (inactive)
Cc1nc(N)nc2ccccc12	0.491% (inactive)
C[C@H](CCC(=O)O)[C@H]1CC[C@@H]2[C@@H]3CC[C@H]4C[C@@H](O)CC[C@@]4(C)[C@@H]3C[C@H](O)[C@@]21C	27.2% (inactive)
ON(CCc1ccncc1)Cc1ccccc1	9.66% (inactive)
O=C1Nc2ccccc2[C@]1(O)Cc1ccccn1	2.79% (inactive)
O=C(O)C1C(C(=O)O)C(C(=O)O)C1C(=O)O (stereo not given)	-1.31% (inactive)
FC(F)(F)c1cc(NC(=S)N2c3ccccc3-n3cccc3[C@H]2c2cccnc2)cc(C(F)(F)F)c1	16.9% (inactive)
C[C@@H]1NCC[C@H](CC(=O)O)[C@H]1CC(=O)O	-12% (inactive)
O=[N+]([O-])c1ccc(CS(=O)Cc2ccccc2)cc1 (stereo not given)	-22% (inactive)
CC(C)(C)NC[C@@H](O)c1ccc(O)c(CO)n1	10.1% (inactive)
CC[C@H]1CC[C@H]2[C@@H]3CC=C4C[C@H](OC(C)=O)[C@@H](N)C[C@@]4(C)[C@H]3CC[C@@]12C	8.17% (inactive)
O=C(O)c1cc(C(=O)O)cc(N2C(=O)c3ccccc3C2=O)c1	6.56% (inactive)
COCCn1c(=O)c(-c2cc(F)cc(F)c2)nc2cnc(OC)nc21	-5.01% (inactive)
CCc1c(O)c2c(c(O)c1C(C)=O)C(=O)c1c(cc(O)c(C(=O)O)c1C(=O)O)C2=O	15.1% (inactive)
Oc1c(Br)cc(CN(Cc2cc(Br)c(O)c(Br)c2)C2CCCCC2)cc1Br	-14% (inactive)
COc1ccc(Oc2ncc3nc(CCc4ccccc4)c(=O)n(C4CC4)c3n2)cc1	5.02% (inactive)
CCOC(=O)c1cnc(N(C)C)nc1SC(=N)N	11.3% (inactive)
CC1CCC(O)([C@](C)(C(=O)O)c2ccccc2)CC1 (stereo not given in full)	-26.7% (inactive)
CC(C)Oc1cc(O)c2c(c1)OCC=C2CCC(=O)O	-2.86% (inactive)

Compound	activity change, negative = inhibition
O=C(O)c1[nH]c(=O)[nH]c(=O)c1CN1CCCCC1	9.91% (inactive)
C[C@]1(c2ccccc2)O[C@@H]2C[C@@H]3[C@@H]4CCC5=CC(=O)C=C[C@@]5(C)[C@]4(F)[C@H](O)C[C@]3(C)[C@@]2(C(=O)CO)O1	-6.34% (inactive)
CC(C)C[C@H](N)C(=O)O	1.77% (inactive)
N[C@@H](CCCCO)C(=O)O	-3.02% (inactive)
CSc1nc2cc(S(=O)(=O)N3CCCCC3)ccc2s1	-0.492% (inactive)
Nc1ccn([C@H]2O[C@@H](COP(=O)(O)O)[C@@H](O)[C@H]2O)c(=O)n1	12.4% (inactive)
Oc1ccc(Cc2nccc3cc(O)c(O)cc23)cc1O	7.28% (inactive)
COc1ccc(N(CC(=O)O)N=O)cc1	11.2% (inactive)
Oc1ccccc1C(Sc1nc2ccccc2s1)Sc1nc2ccccc2s1	5.9% (inactive)
O=C(O)CCCc1ccc2ccc3ccccc3c2c1	-6.89% (inactive)
Cn1c(=S)c2[nH]c(SCCCc3ccccc3)nc2n(C)c1=O	3.04% (inactive)
O=C(O)c1cccc(N=Nc2c(S(=O)(=O)O)ccc3c2C(=O)c2ccccc2C3=O)c1O	-3.54% (inactive)
CC1CCC(C(=O)O)([C@H](Br)C(=O)O)CC1 (stereo not given in full)	13.7% (inactive)
O=C(O)C[C@H]1OCC=C2C[N@@+]3([O-])CC[C@]45c6ccccc6N[C@@H]4[C@@H]1[C@H]2C[C@H]53	1.94% (inactive)
COc1ccc2c(c1)N(CC[C@H]1CCCCN1C)c1ccccc1S2	-80.4% (active)
N/C(=N\O)c1cn([C@@H]2O[C@@H](CO)[C@H](O)[C@@H]2O)c2ncnc(NO)c12	19.5% (inactive)
COc1ccc(CCCC(=O)O)c(C)c1	-4.8% (inactive)
Clc1ccc(-c2nnc(-c3cccc4ccccc34)o2)cc1Cl	18.6% (inactive)
O=C(O)c1cc2c(cc1S(=O)(=O)O)[C@H]1[C@@H]([C@H]3[C@H]2[C@@]2(Cl)C(Cl)=C(Cl)[C@]3(Cl)C2(Cl)Cl)[C@]2(Cl)C(Cl)=C(Cl)[C@@]1(Cl)C2(Cl)Cl	0.12% (inactive)
Cc1nc2cnc(N3CCOCC3)nc2n(Cc2cccs2)c1=O	-3.19% (inactive)
